Data on 19 compounds can be found in PubChem BioAssay (NCATS).

A number with no mark means an inactive call. Inconclusive results are not listed. The source made the active and inactive calls. Unless noted, calls follow the shape of the dose curve; as a rule, active = well fitted curve in the direction sought with a large enough effect; inconclusive = small, poorly fitted or top-dose-only effect, or another doubt; inactive = no such curve, though single readings can be large; an effect the other way counts as inactive or inconclusive.

For test [1], the target named is Ubiquitin carboxyl-terminal hydrolase 1 (Homo sapiens) (UniProt O94782). Kind of test: Inhibitors of USP1/UAF1: Pilot qHTS (AID 504865). Also: nearly all actives have a fitted effect of over 35% in size. Also: potency is read from the fitted curve at half-maximal effect. Summed up:
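USP1/UAF1 complex at 1 nM preincubated 15 min at room temperature with compound, then Ub-Rho substrate added at 150 nM final. Fluorescence (480/540 nm) read kinetically in 50 mM HEPES pH 7.8, 0.5 mM EDTA, 1 mM TCEP, 0.1 mg/ml BSA, 0.01% Tween-20.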

Test [2] can be described thus: S16 Schwann cell viability assay (CellTiter-Glo assay) (AID 624031).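 Also: native untransfected S16 rat Schwann cells; cellular ATP luminescence as a viability measure; plate controls were DMSO-treated cells for no effect and cell-free wells for full effect; nearly all actives have a fitted effect of over 70% in size.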 The method, boiled down:
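Rat S16 Schwann cells without reporter constructs received compound or DMSO for 24 h at 37 °C under 5% CO2. Cellular ATP was then quantified by CellTiter-Glo luminescence, with vehicle wells defined as 0% activity and cell-free wells as reference.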

A short description of test [3]: S16 Schwann cell PMP22 intronic element beta-lactamase assay (AID 624044; calls by dose curve; also: nearly all actives have a fitted effect of over 15% in size; also: potency is read from the fitted curve at half-maximal effect;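 as to ratio activity, negative = inhibition: 0% = DMSO and -100% = potassium clavulanate positive control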). To be noted: S16 rat Schwann cells, PMP22 element beta-lactamase FRET, 24 h; ratio activity, negative = inhibition: at 38.3 µM (top of the series). Summed up:
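Rat S16 Schwann cells with beta-Lac driven by a PMP22 intronic element, compound-treated 24 h at 37 °C. LiveBLAzer FRET B/G read: 460 nm normalized to potassium clavulanate vs DMSO; 535 nm FRET as viability; concentration-effect curves classified.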

The test system of a further test is CP192. Kind of test: qHTS profiling for inhibitors of Plasmodium falciparum proliferation (AID 504749).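 Also: 0% = DMSO vehicle and full inhibition = artemisinin control; nearly all actives have a fitted effect of over 60% in size.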 To be noted: P. falciparum in erythrocytes, SYBR Green DNA, 72 h; series mostly up to 28.7 µM. The method, boiled down:
(§1)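 Parasite proliferation within erythrocytes, 72 h exposure. Endpoint: SYBR Green I fluorescence after overnight lysis at room temperature. Controls: 0.29 uM artemisinin, DMSO.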

The next test relates to CP201. The description is as above. As to conditions: P. falciparum in erythrocytes, SYBR Green DNA, 72 h; series mostly up to 28.7 µM. Summed up:
as §1

A further test concerns CP215. The test is described as above. As to conditions: P. falciparum in erythrocytes, SYBR Green DNA, 72 h; series mostly up to 28.7 µM. The method, boiled down: as §1
The subject of the next test is CP238. The description is as above. To be noted: P. falciparum in erythrocytes, SYBR Green DNA, 72 h; series mostly up to 28.7 µM. Summed up: as §1
The test system of the next test is CP325. Described as above. To be noted: P. falciparum in erythrocytes, SYBR Green DNA, 72 h; series mostly up to 28.7 µM. The method, boiled down: as §1
The test system of the next test is FAB9. The test is described as above. To be noted: P. falciparum in erythrocytes, SYBR Green DNA, 72 h; series mostly up to 28.7 µM. The method, boiled down:
as §1

The subject of another test is JCK. The description is as above. As to conditions: P. falciparum in erythrocytes, SYBR Green DNA, 72 h; series mostly up to 28.7 µM. Summed up:
as §1

The subject of another test is PC49. The description is as above. To be noted: P. falciparum in erythrocytes, SYBR Green DNA, 72 h; series mostly up to 28.7 µM. The method, boiled down:
as §1

Assay in test [4]: as above
As to conditions: P. falciparum in erythrocytes, SYBR Green DNA, 72 h, at 28.7 µM (top of the series). The method, boiled down: as §1

A further test deals with ATS189. The description is as above. As to conditions: P. falciparum in erythrocytes, SYBR Green DNA, 72 h; series mostly up to 28.7 µM. The method, boiled down:
as §1

For a further test, the system named is C2A. The test is described as above. As to conditions: P. falciparum in erythrocytes, SYBR Green DNA, 72 h; series mostly up to 28.7 µM. Summed up: as §1
The subject of a further test is CP191. Described as above. As to conditions: P. falciparum in erythrocytes, SYBR Green DNA, 72 h; series mostly up to 28.7 µM. Summed up:
as §1

A further test deals with ECU. Described as above. As to conditions: P. falciparum in erythrocytes, SYBR Green DNA, 72 h; series mostly up to 28.7 µM. Summed up:
as §1

Test [5] has as its target Cytochrome P450 3A4 (Homo sapiens) (UniProt P08684). Nature of the test: qHTS Assay for Activators of Cytochrome P450 3A4 (AID 885). Also: nearly all actives have a fitted effect of over 65% in size. Summed up: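 Steps: enzyme/substrate mix dispensed; compound added, 10 min RT; NADPH regeneration solution added, 60 min RT; luciferin detection buffer stops reaction; 20 min later luminescence measured.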
A short description of test [6]: Confirmation and Secondary Assay for Modulators of Hemoglobin Beta Chain Splicing at IVS2 654 locus (AID 910).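 Also: per-well total GFP intensity by laser scanning cytometry after 2-day treatment; % of control where 0% means no effect.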 Summed up:
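HeLa cells stably carrying EGFP interrupted by mutant beta-globin IVS2-654 intron (CMV-driven) were treated with compound for 2 days at 37C; corrected splicing was scored as total peak GFP intensity per well (488 nm excitation, 500-520 nm emission).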

Test [7] can be described thus: Confirmation and Secondary Assay for Modulators of Hemoglobin Beta Chain Splicing at IVS2 705 locus (AID 930).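 Also: HeLa cells stably expressing the EGFP-705 splicing reporter; GFP fluorescence per well restored by corrected splicing of the IVS2-705 intron in EGFP; % of control where 0% means no effect.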 The method, boiled down: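 Per-well GFP, captured at 1 x 8 µm resolution with 488 nm excitation, served as the read-out for HeLa EGFP-705 cells incubated 2 days with test compound versus DMSO.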
In test [8] the target is Cytochrome P450 3A4 (Homo sapiens) (UniProt P08684). Kind of test: qHTS Assay for Inhibitors and Substrates of Cytochrome P450 3A4 (AID 884). Also: nearly all actives have a fitted effect of over 50% in size. Also: potency is read from the fitted curve at half-maximal effect. Summed up: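 20 nM human CYP3A4 with 25 uM Luciferin-PPXE (at KM) in 200 mM KPO4, preincubated 10 min with compound; NADPH regeneration started a 60 min RT reaction. Luciferin detected by luminescence, normalized to 57 uM ketoconazole as full inhibition.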
Sequence of Cytochrome P450 3A4 (Homo sapiens) (P08684 whole entry, looked up): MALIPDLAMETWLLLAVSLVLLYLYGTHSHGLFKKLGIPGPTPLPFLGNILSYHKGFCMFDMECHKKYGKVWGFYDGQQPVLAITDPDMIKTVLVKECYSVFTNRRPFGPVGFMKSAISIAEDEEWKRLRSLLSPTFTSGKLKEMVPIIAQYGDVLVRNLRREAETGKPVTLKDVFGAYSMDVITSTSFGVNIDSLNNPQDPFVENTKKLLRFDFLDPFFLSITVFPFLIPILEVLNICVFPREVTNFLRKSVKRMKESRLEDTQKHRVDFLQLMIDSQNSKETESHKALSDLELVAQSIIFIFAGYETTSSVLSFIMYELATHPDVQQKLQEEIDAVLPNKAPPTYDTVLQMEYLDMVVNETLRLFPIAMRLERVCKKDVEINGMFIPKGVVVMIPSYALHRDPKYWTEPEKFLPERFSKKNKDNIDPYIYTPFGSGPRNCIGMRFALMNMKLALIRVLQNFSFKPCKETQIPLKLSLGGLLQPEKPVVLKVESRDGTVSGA

Sequence of Ubiquitin carboxyl-terminal hydrolase 1 (Homo sapiens) (O94782 whole entry, looked up): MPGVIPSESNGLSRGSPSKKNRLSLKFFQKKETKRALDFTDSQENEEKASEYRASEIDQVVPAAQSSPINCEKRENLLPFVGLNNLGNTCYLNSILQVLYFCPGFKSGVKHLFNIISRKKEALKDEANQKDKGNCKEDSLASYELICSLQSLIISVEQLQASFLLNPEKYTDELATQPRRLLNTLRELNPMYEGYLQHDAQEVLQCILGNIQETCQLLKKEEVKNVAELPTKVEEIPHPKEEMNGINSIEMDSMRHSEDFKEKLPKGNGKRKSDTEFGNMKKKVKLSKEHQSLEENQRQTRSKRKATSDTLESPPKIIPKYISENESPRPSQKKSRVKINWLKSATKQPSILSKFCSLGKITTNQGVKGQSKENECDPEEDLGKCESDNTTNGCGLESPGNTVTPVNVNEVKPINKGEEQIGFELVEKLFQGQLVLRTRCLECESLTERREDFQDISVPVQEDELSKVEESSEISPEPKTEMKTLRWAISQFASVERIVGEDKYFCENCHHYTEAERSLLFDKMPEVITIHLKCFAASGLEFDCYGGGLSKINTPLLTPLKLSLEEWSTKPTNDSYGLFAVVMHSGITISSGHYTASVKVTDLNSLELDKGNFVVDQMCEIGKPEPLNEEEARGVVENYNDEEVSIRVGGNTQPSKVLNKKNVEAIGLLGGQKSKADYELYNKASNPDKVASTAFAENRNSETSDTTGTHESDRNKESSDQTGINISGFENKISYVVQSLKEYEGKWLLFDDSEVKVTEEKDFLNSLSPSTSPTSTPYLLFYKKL

With `C[C@]12CC[C@H]3[C@@H](CC[C@@]45O[C@@H]4C(=O)C(C#N)C[C@]35C)[C@@H]1CC[C@@H]2O` (some centres undefined), the Potency entry (in [1]; in test [2]; in test [3]; in the test with CP192; with CP201; with CP215) was “inactive” throughout. The Potency result in the test on CP238, with CP325, in the test on FAB9, with JCK and with PC49 was “inactive” in each case.
`C=CC[C@]1(O)CCC2C3CCC4=CCCCC4C3CCC21C` (some centres undefined): the Potency result (in test [3]; in the test with ATS189; with C2A; with CP191; in the test with CP192; with CP201) was “inactive” throughout. For the same compound, the Potency entry with CP215, in the test on CP238, with CP325, with ECU, in the test on FAB9 and in the test on JCK was “inactive” throughout. Besides, in the test on PC49, the Potency result is “inactive”. Also, the activity, negative = inhibition in [4] (parasite line A) is -16.3%; in [4] (parasite line B), -3.62%.
Take `NC(Cc1ccc(Oc2cc(I)c(O)c(I)c2)c(I)c1)C(=O)O` (centres undefined): the Potency in test [1] was 79.4 µM (active). Also, the Potency entry (in test [2]; in test [3]; in the test with ATS189; with C2A; with CP191; in the test with CP192) was “inactive” throughout. The Potency entry in the test with CP201, in the test with CP215, with CP238, with CP325, in the test with ECU and in the test with FAB9 was “inactive” each time. The Potency result in the test with JCK and in the test with PC49 was “inactive” throughout. In addition, the activity, negative = inhibition was 8.09% in test [4] (parasite line A) and -0.518% in test [4] (parasite line B).
In the case of `CC12CCC3C4CCC(=O)C(O)=C4CCC3C1CCC2OC(=O)CCC1CCCC1` (centres undefined), the Potency entry (in test [1]; in test [2]; in test [3]; in the test with ATS189; in the test on C2A; in the test on CP191) was “inactive” throughout. Further, the Potency entry in the test on CP192, with CP201, in the test with CP215, in the test with CP238, in the test on CP325 and in the test on ECU was “inactive” throughout. Also, the Potency result in the test with FAB9, with JCK and in the test with PC49 was “inactive” throughout. In addition, the activity, negative = inhibition is -6.44% in test [4] (parasite line A) and -4.5% in test [4] (parasite line B).
Consider `CC[C@@H](CO)Nc1nc(NCc2ccccc2)c2ncn(C(C)C)c2n1`, for which the Potency result in test [5] was “inactive”.
Take `CN(C)[C@@H](Cc1ccccc1)c1ccccc1`: the Potency entry (in test [1]; in [2]; in test [3]; with ATS189; with C2A; with CP191) was “inactive” each time. Besides, the Potency result with CP192, in the test with CP201, with CP215, with CP238, in the test with CP325 and with ECU was “inactive” in each case. Further, the Potency result in the test with FAB9, in the test on JCK and in the test on PC49 was “inactive” in each case. Also, the activity, negative = inhibition in test [4] (parasite line A) is 6.12%; in test [4] (parasite line B) it was 4.62%.
Turning to `COC(=O)C1C(OC(=O)c2ccccc2)CC2CCC1N2C` (centres undefined), the Potency result (in [1]; in [2]; in test [3]; in the test with ATS189; with C2A; in the test with CP191) was “inactive” each time. Also, the Potency entry in the test with CP192, in the test with CP201, with CP215, in the test with CP238, in the test on CP325 and in the test on ECU was “inactive” in each case. Besides, the Potency entry in the test with FAB9, in the test on JCK and in the test on PC49 was “inactive” throughout. Moreover, the activity, negative = inhibition in [4] (parasite line A) was 9.75%; in [4] (parasite line B), -3.4%.
On to `CC(=O)O[C@H]1C[C@H](O[C@H]2[C@@H](O)CC(O[C@H]3[C@@H](O)C[C@H](O[C@H]4CC[C@@]5(C)[C@H](CC[C@@H]6[C@@H]5CC[C@]5(C)[C@@H](C7=CC(=O)OC7)CC[C@]65O)C4)O[C@@H]3C)O[C@@H]2C)O[C@H](C)[C@H]1O[C@@H]1O[C@H](CO)[C@@H](O)[C@H](O)[C@H]1O` (some centres undefined), for which the Potency result (in test [1]; in test [2]; in [3]; in the test on ATS189; with C2A; with CP192) was “inactive” in each case. Besides, the Potency result in the test on CP201, in the test on CP215, in the test with CP238, in the test with CP325, in the test on ECU and in the test on FAB9 was “inactive” throughout. The Potency result in the test on JCK and in the test on PC49 was “inactive” throughout. Further, the activity, negative = inhibition in [4] (parasite line A) was 9.47%; in test [4] (parasite line B) it was 16.3%.
Turning to `CC(=O)[C@H]1CC[C@H]2C3CC[C@H]4C[C@H](O)CC[C@]4(C)C3CC[C@]12C` (some centres undefined), the Potency result (in test [1]; in test [2]; in test [3]; in the test on ATS189; in the test with C2A; in the test on CP191) was “inactive” in each case. For the same compound, the Potency entry with CP192, with CP201, with CP215, in the test on CP238, in the test on CP325 and in the test with ECU was “inactive” throughout. The Potency result in the test on FAB9, in the test with JCK and with PC49 was “inactive” in each case. In addition, the figures for the activity, negative = inhibition in test [4] (parasite line A) and in test [4] (parasite line B) were -11.3% and 2.02%, respectively.
Consider `COc1cc2c(cc1OC)-c1c(OC)c(OC)c(C=O)c3c1[C@H](C2)N(C)CC3`, for which the Potency result in [5] was “inactive”.
In the case of `CC1=CC(=O)c2c(O)cccc2C1=O`, the Potency entry in test [5] and in test [6] was “inactive” each time. For the same compound, the outcome in test [7] was inactive.
Turning to `O=C(NC(=O)c1c(F)cccc1F)Nc1ccc(Cl)cc1`, the Potency result in test [6] was “inactive”. For the same compound, the outcome in test [7] was inactive.
With `CN1[C@H]2CC(OC(=O)[C@H](CO)c3ccccc3)C[C@H]1[C@H]1O[C@H]12` (some centres undefined), the Potency entry in test [1] is “inactive”.
`COC(=O)[C@]1(C)CC[C@@]2(C)CC[C@@]3(C)C4=CC=C5C(=CC(=O)C(O)=C5C)[C@@]4(C)CC[C@@]3(C)C2C1` (some centres undefined): the Potency entry in [5] and in test [6] was “inactive” each time. Besides, in test [7], the outcome was inactive. Further, the Potency in test [1] was 44.7 µM (active).
For `CC[C@]1([C@H]2O[C@@H]([C@@H]3O[C@](O)(CO)[C@@H](C)C[C@H]3C)C[C@H]2C)CC[C@@H]([C@]2(C)CC[C@@]3(C[C@@H](O)[C@@H](C)[C@@H]([C@H](C)[C@H](OC)[C@H](C)C(=O)O)O3)O2)O1`, in [1], the Potency result is “inactive”. Besides, the Potency in test [3] was 0.562 µM (active).
Take `CC(=O)Oc1c2c(c(CC=C(C)C)c3c1C(=O)C1=CC4CC5C(C)(C)OC(C/C=C(\C)C(=O)O)(C4=O)[C@]15O3)OC(C)(CCC=C(C)C)C=C2` (some centres undefined): the Potency in [8] and in test [1] was 12.6 µM (active) each time. Besides, the Potency result in [5] and in [6] was “inactive” each time. The result in [7] was inactive.
In the case of `CSc1nc(NC(C)C)nc(NC(C)C)n1`, the Potency result in test [8], in [6] and in test [1] was “inactive” throughout. In addition, the outcome in test [7] was inactive.
As to `CC(C)=O`, the Potency entry in [1] and in test [3] was “inactive” each time.
In the case of `Cc1cccc2c3c(ccc12)C1=C(C(=O)C3=O)C(C)CO1` (centres undefined), the Potency entry in [5] was “inactive”. In addition, the Potency in test [1] is 50.1 µM (active).
